# Laboratory results from paper PMC7862700, “An all-to-all approach to the identification of sequence-specific readers for epigenetic DNA modifications on cytosine”.
# What was measured:
# Assay in all cases: DAPPL (digital affinity profiling via proximity ligation, sequencing); 10 mM Tris-HCl pH 7.5, 50 mM NaCl, 1 mM DTT, 4% glycerol, room temperature, 30 min; GST-TFs on glutathione beads, 16-mer random dsDNA library, 0.1% formaldehyde crosslink after washing; high values mean tight binding
# Conditions in all cases: protein: recombinant; tags: N-terminal GST; dsDNA, one strand shown
# ERG = biological target: T1, ERG (Homo sapiens, UniProt P11308 1-479)
# T1 sequence: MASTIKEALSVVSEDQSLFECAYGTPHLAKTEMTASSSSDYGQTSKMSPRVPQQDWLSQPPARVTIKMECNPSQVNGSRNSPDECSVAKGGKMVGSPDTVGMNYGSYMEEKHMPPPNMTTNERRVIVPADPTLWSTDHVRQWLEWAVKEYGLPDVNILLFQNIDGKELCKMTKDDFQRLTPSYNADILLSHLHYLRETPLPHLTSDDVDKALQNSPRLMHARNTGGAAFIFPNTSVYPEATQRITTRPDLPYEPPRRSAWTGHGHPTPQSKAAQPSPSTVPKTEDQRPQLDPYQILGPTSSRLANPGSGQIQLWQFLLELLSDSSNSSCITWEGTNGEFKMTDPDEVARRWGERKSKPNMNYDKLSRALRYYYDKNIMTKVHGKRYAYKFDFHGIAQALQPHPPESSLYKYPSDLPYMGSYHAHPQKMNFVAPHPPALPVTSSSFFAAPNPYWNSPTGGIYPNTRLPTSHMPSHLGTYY
# Method in brief: (§1)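 Pools were built from human transcription factors expressed in yeast as GST fusions, captured on glutathione beads and DNA-barcoded, along with a tag-only sample. Incubation with 200 nmole of a 16-mer random double-stranded DNA library lasted 30 min at room temperature in Tris/NaCl/DTT/glycerol buffer, and was followed by washing, 0.1% formaldehyde crosslinking, proximity ligation, PCR amplification and Illumina NextSeq500 sequencing. Binding signal is the quotient of each hexamer's read frequency for a factor and its frequency for the tag-only sample.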
# EHF = biological target: T2, EHF (Homo sapiens, UniProt Q9NZC4 1-300)
# T2 sequence: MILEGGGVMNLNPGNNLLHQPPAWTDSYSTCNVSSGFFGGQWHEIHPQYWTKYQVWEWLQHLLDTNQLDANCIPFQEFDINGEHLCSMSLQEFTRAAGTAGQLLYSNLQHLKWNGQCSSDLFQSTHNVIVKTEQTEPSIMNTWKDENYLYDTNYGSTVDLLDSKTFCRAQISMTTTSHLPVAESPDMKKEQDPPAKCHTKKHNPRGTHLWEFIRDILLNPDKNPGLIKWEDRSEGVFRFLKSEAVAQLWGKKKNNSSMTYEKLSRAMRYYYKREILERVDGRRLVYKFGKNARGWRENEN
# Method in brief: as §1
# SPI1 = SPI1 (Homo sapiens, UniProt P17947 1-270)
# Method in brief: as §1
# SPIB = SPIB (Homo sapiens, UniProt Q01892 1-262)
# Method in brief: as §1
# SPIC = biological target: T3, SPIC (Homo sapiens, UniProt Q8N5J4 1-248)
# T3 sequence: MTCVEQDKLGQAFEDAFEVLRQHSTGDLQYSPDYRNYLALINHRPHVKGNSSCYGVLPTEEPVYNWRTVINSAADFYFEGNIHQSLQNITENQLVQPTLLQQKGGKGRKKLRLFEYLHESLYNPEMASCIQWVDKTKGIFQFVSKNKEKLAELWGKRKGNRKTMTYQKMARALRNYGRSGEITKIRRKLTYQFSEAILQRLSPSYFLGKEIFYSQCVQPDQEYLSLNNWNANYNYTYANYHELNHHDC
# Method in brief: as §1
# ELF3 = biological target: T4, ELF3 (Homo sapiens, UniProt P78545 1-371)
# T4 sequence: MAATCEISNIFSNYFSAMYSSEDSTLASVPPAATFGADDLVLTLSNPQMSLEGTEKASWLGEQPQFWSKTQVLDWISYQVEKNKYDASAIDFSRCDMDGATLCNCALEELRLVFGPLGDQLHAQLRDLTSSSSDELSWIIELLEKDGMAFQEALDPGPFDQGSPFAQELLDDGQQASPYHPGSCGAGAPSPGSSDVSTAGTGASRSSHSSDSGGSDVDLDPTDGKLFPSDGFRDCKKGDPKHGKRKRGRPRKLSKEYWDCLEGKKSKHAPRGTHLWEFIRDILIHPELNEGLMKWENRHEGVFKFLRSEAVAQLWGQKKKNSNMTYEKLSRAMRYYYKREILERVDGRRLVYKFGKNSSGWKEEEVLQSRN
# Method in brief: as §1
# ETV7 = biological target: T5, ETV7 (Homo sapiens, UniProt Q9Y603 1-341)
# T5 sequence: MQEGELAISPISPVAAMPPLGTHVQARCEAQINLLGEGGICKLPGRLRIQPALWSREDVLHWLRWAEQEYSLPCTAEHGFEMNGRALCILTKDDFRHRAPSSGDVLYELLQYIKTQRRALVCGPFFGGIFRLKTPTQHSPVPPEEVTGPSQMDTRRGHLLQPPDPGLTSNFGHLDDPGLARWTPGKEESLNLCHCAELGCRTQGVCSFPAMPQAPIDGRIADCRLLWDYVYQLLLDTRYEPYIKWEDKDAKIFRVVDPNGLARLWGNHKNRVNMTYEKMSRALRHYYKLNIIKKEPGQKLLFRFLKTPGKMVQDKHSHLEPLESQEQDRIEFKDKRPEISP
# Method in brief: as §1
# ELF5 = biological target: T6, ELF5 (Homo sapiens, UniProt Q9UKW6-2 1-255)
# T6 sequence: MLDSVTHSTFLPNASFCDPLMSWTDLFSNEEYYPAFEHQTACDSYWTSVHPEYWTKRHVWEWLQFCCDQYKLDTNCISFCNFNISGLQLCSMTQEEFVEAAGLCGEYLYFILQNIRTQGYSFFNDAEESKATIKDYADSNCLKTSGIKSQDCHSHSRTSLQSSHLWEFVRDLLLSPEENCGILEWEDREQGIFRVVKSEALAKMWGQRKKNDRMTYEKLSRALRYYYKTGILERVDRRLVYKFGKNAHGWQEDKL
# Method in brief: as §1
# ETV6 = ETV6 (Homo sapiens, UniProt P41212 1-452)
# Method in brief: as §1
# ERF = biological target: T7, ERF (Homo sapiens, UniProt P50548 1-548)
# T7 sequence: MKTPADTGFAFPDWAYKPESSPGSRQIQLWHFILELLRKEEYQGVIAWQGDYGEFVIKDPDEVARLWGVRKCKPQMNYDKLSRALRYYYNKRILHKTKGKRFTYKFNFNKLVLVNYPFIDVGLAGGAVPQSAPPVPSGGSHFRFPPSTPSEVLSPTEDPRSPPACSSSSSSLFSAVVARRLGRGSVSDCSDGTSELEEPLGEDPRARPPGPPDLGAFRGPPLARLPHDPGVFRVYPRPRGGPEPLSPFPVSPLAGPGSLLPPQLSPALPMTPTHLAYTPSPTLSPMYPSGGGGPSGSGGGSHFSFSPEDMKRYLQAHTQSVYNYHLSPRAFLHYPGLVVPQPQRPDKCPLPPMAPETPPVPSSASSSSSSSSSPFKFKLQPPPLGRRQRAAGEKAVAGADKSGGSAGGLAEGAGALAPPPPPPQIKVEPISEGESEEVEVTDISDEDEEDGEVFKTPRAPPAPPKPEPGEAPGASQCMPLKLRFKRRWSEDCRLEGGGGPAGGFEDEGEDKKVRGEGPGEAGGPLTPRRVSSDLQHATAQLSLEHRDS
# Method in brief: as §1
# ETV2 = biological target: T8, ETV2 (Homo sapiens, UniProt O00321 1-342)
# T8 sequence: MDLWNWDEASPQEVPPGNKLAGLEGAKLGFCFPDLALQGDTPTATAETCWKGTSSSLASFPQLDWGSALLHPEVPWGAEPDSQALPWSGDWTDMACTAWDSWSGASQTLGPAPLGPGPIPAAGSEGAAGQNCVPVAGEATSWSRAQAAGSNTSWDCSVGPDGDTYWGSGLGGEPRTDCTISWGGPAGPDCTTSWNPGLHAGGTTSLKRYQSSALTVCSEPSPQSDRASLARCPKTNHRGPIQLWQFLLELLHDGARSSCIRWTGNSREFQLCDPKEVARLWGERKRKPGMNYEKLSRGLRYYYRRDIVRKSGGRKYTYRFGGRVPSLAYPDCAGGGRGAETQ
# Method in brief: as §1
# ETV3L = biological target: T9, ETV3L (Homo sapiens, UniProt Q6ZN32 1-361)
# T9 sequence: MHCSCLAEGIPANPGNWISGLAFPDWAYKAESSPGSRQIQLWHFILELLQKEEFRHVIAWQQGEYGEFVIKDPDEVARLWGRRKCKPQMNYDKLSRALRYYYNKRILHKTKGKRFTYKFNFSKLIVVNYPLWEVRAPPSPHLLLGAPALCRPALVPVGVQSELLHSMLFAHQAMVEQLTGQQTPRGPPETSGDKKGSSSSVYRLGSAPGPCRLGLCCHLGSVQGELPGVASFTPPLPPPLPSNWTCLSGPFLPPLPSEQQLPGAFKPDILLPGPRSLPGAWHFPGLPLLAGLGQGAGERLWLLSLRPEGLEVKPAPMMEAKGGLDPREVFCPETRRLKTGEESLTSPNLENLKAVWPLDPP
# Method in brief: as §1
# SPIB, sequence (Q01892 whole entry): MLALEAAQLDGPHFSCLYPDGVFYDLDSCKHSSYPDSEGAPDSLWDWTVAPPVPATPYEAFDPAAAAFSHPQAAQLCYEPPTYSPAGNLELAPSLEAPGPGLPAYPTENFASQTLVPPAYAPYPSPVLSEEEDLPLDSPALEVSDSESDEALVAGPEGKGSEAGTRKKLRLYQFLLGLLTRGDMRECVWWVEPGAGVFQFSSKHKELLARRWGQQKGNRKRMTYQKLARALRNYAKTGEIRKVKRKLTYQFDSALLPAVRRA
# ETV6, sequence (P41212 whole entry): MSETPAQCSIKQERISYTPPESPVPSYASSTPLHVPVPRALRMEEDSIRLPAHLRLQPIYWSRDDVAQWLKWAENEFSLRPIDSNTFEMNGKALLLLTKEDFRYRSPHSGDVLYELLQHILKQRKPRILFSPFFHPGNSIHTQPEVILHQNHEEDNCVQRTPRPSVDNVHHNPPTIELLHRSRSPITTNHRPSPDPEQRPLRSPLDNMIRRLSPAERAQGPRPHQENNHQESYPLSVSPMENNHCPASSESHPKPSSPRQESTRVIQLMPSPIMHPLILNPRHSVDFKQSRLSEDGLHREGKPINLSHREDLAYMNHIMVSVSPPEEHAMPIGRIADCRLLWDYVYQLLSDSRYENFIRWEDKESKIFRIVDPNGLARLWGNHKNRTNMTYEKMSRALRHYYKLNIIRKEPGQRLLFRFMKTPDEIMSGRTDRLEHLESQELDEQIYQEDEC
sequence,measurement,setting,value
AGGGAA,binding signal,ERG,"1.02 fold enrichment (6-mer frequency, TF over GST control)"
same,binding signal,EHF,"1.04 fold enrichment (6-mer frequency, TF over GST control)"
same,binding signal,SPI1,"1.39 fold enrichment (6-mer frequency, TF over GST control)"
same,binding signal,SPIB,"1 fold enrichment (6-mer frequency, TF over GST control)"
same,binding signal,SPIC,"1.01 fold enrichment (6-mer frequency, TF over GST control)"
same,binding signal,ELF3,"1.01 fold enrichment (6-mer frequency, TF over GST control)"
same,binding signal,ETV7,"1.06 fold enrichment (6-mer frequency, TF over GST control)"
same,binding signal,ELF5,"1.24 fold enrichment (6-mer frequency, TF over GST control)"
same,binding signal,ETV6,"1.03 fold enrichment (6-mer frequency, TF over GST control)"
GTACAG,binding signal,SPIB,"1.01 fold enrichment (6-mer frequency, TF over GST control)"
same,binding signal,SPIC,"1.02 fold enrichment (6-mer frequency, TF over GST control)"
same,binding signal,ERF,"1.02 fold enrichment (6-mer frequency, TF over GST control)"
same,binding signal,ETV7,"1.06 fold enrichment (6-mer frequency, TF over GST control)"
AGATGG,binding signal,SPIC,"1.1 fold enrichment (6-mer frequency, TF over GST control)"
same,binding signal,ETV2,"1.02 fold enrichment (6-mer frequency, TF over GST control)"
AGCATG,binding signal,SPIC,"1.07 fold enrichment (6-mer frequency, TF over GST control)"
same,binding signal,ETV3L,"1.02 fold enrichment (6-mer frequency, TF over GST control)"
